Results on 38 compounds are retold here after PubChem BioAssay (Tox21).

The target in assay [1] is Aryl hydrocarbon receptor (Homo sapiens) (UniProt P35869). The assay is described as follows: qHTS assay to identify small molecule that activate the aryl hydrocarbon receptor (AhR) signaling pathway (AID 743085).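 For activation: HG2L7.5c1 human HepG2 liver cells with stably integrated DRE-driven firefly reporter; series mostly up to about 70 µM.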 Note: nearly all actives have a fitted effect of over 15% in size. Note: potency is the fitted concentration of half-maximal effect. Put shortly:
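Measured in HG2L7.5c1 cells: CellTiter-Fluor signal (30 min incubation, 37C) for viability, then luciferase luminescence (30 min, room temperature). Compound contact time was 24 h at 37C, following a 5 h pre-incubation.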
For orientation: In qHTS, concentration-response curves come from the screen itself.

Assay [2] can be described thus: qHTS assay to identify small molecule that activate the aryl hydrocarbon receptor (AhR) signaling pathway - cell viability counter screen (AID 743086). Note: nearly all actives have a fitted effect of over 45% in size. Note: potency is the fitted concentration of half-maximal effect. Put shortly:
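Cytotoxicity counter screen: CellTiter-Fluor signal (30 min, 37 C) in 4000 HepG2 cells/well carrying the DRE-luciferase reporter, following 24 h compound exposure at 37 C.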

A short description of assay [3]: qHTS assay to identify small molecule antagonists of the peroxisome proliferator-activated receptor gamma (PPARg) signaling pathway - cell viability counter screen (AID 743194). Note: nearly all actives have a fitted effect of over 55% in size. A digest of the protocol: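 Viability was measured as CellTiter-Glo luminescence in GeneBLAzer PPARg UAS-bla HEK293H cells. These cells had been exposed 17 h at 37 C to compounds together with rosiglitazone at 50 nM final, with the beta-lactamase readout taken in the same wells.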

Assay [4] can be described thus: qHTS assay for small molecule agonists of the antioxidant response element (ARE) signaling pathway - cell viability counter screen (AID 743203; calls by dose curve; note: nearly all actives have a fitted effect of over 55% in size; note: potency is the fitted concentration of half-maximal effect). A digest of the protocol:
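Luminescence read-out (CellTiter-Glo, 30 min at room temperature) measured cell viability in the same wells as the ARE beta-lactamase reporter. HepG2 ARE-bla cells were treated with compounds for 16 hrs at 37C/5% CO2.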

A short description of assay [5]: qHTS assay for small molecule activators of the heat shock response signaling pathway - cell viability counter screen (AID 743209). Note: nearly all actives have a fitted effect of over 50% in size. Note: potency is the fitted concentration of half-maximal effect. A digest of the protocol: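 HSE-bla HeLa; 1500 cells/well; overnight 37 C, 5% CO2; compound 5 h 37 C; LiveBLAzer B/G substrate 2.5 h RT; CellTiter-Glo 30 min RT; luminescence.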
Assay [6] concerns the target Peroxisome proliferator-activated receptor gamma (Homo sapiens) (UniProt P37231). The assay is described as follows: qHTS assay to identify small molecule antagonists of the peroxisome proliferator-activated receptor gamma (PPARg) signaling pathway (AID 743191; calls by dose curve; note: nearly all actives have a fitted effect of over 30% in size; note: potency is the fitted concentration of half-maximal effect). Put shortly:
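Beta-lactamase reporter under UAS control in HEK293H PPARg-bla cells; compound treatment 17 h at 37C. Read-out: fluorescence intensity after 1 h room-temperature incubation with LiveBLAzer B/G FRET substrate.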

A short description of assay [7]: qHTS assay for small molecule agonists of the antioxidant response element (ARE) signaling pathway (AID 743202; active = well fitted activation curve with a large enough effect in the signal ratio in the repeat runs, not every such curve was filed as active; the % refers to the signal ratio; note: potency is the fitted concentration of half-maximal effect). Put shortly:
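Beta-lactamase reporter activity, read as fluorescence intensity, reflects ARE/Nrf2 pathway induction in HepG2 cells after 16 h compound exposure at 37 C; substrate loading was 2 h at room temperature.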

Assay [8] is described as follows: qHTS assay for small molecule activators of the heat shock response signaling pathway (AID 743210; active = well fitted activation curve with a large enough effect in the signal ratio in the repeat runs, with a control signal flat, not every such curve was filed as active; the % refers to the signal ratio;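 note: HeLa cells with beta-lactamase reporter driven by heat shock elements; series mostly up to about 63 µM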). A digest of the protocol: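 Fluorescence from a cleaved B/G FRET substrate (2.5 h, room temp) reports HSE-driven beta-lactamase in HeLa cells treated 5 h at 37 C with DMSO-dissolved compounds.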
The target in assay [9] is Peroxisome proliferator-activated receptor gamma (Homo sapiens) (UniProt P37231). Nature of the assay: qHTS assay to identify small molecule agonists of the peroxisome proliferator-activated receptor gamma (PPARg) signaling pathway (AID 743094; active = well fitted activation curve with a large enough effect in the signal ratio in the repeat runs, not every such curve was filed as active; the % refers to the signal ratio). Put shortly: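 HEK293H PPARg-bla cells, 5 h settle at 37C/5% CO2; compound (DMSO) 17 h, 37C; B/G FRET substrate 1 h RT; fluorescence intensity read-out. qHTS format.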

Results filed as inconclusive are left out. Values without a mark were called inactive. Activity calls are given as the source filed them. Unless noted, calls come from the whole dose curve; as a rule, active = well fitted curve in the direction sought with a large enough effect in the repeat runs; inconclusive = weak or mixed curves; inactive = no such curve, though single readings can be large; an effect the other way counts as inactive or inconclusive.

Chain of Aryl hydrocarbon receptor (Homo sapiens) (P35869 whole entry, looked up): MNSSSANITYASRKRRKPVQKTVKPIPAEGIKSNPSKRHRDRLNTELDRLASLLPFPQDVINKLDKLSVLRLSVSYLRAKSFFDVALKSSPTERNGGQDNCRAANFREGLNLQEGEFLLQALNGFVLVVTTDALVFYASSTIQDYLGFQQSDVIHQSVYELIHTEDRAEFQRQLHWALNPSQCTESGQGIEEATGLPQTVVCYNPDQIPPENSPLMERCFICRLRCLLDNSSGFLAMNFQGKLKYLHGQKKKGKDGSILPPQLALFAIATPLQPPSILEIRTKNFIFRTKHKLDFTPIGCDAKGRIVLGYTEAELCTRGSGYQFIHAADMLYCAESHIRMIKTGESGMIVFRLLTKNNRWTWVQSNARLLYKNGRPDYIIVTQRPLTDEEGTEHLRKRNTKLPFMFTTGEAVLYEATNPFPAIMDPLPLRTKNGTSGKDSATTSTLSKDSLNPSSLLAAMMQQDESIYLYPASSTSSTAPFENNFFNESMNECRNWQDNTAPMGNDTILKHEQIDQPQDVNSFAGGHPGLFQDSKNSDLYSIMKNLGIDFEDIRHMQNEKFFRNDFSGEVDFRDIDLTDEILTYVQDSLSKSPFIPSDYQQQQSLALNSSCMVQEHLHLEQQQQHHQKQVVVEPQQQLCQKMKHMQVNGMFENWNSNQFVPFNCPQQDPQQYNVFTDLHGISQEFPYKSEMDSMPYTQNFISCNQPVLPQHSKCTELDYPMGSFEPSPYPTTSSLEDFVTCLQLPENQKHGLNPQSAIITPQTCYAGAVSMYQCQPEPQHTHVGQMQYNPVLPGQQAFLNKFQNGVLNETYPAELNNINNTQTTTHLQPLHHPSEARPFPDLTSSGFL
Chain of Peroxisome proliferator-activated receptor gamma (Homo sapiens) (P37231 whole entry, looked up): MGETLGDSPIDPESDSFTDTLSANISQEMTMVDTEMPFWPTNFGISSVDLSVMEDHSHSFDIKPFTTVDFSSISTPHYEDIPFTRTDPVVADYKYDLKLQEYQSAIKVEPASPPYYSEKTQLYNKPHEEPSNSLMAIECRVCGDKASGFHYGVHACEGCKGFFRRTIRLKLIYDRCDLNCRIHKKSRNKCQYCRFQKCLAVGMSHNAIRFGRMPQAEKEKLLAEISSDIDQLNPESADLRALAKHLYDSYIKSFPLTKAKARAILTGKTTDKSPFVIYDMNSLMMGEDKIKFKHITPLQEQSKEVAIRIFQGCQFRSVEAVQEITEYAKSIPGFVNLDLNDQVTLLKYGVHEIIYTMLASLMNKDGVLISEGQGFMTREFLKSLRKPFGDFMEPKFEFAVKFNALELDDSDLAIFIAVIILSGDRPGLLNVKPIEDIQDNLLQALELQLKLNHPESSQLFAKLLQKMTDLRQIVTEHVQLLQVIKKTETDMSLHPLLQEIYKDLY

Regarding `CC1C2CC(CC2C2CCCC(O)C2)C1(C)C` (configuration not stated), the Potency entry in assay [1], in assay [2] and in assay [3] was “inactive” throughout. In addition, the Potency in assay [4] is 61.1 µM (active); in assay [5], 49 µM (active).
In the case of `C/C(=N/NC(=O)c1ccncc1)C(=O)O`, the Potency result in assay [6], in assay [7], in [4], in assay [5] and in assay [8] was “inactive” in each case.
For the compound `C/C=C/C=C/CCCCCCCO`, the Potency result in assay [2], in assay [9], in assay [3] and in assay [4] was “inactive” each time.
`COc1ccc(C(=O)c2cccc(O)c2)c(OC)c1`: the Potency in assay [1] is 17.2 µM (active). The Potency entry in assay [2], in assay [9], in assay [3], in [4], in [5] and in assay [8] was “inactive” in each case.
Regarding `CCCCC/C(=C\c1ccccc1)CO`, the Potency result in assay [1], in assay [2], in assay [9], in [7], in [4] and in assay [5] was “inactive” in each case. The Potency result in assay [8] is “inactive”.
On to `Cc1ccc(S(=O)(=O)NC2CCCCC2)cc1`, for which the Potency entry in assay [1], in assay [2], in assay [9], in assay [3], in [7] and in [4] was “inactive” throughout. Further, the Potency entry in assay [5] and in assay [8] was “inactive” throughout.
With `Cc1ccc(Nc2nccc(N(C)c3ccc4c(C)n(C)nc4c3)n2)cc1S(N)(=O)=O`, the Potency in assay [2] was 23.7 µM (active); in [6], 26.6 µM (active). In addition, the Potency entry in assay [4] and in assay [8] was “inactive” throughout.
Take `C=CCNc1nc(NCC=C)nc(N2CCN(C(c3ccc(F)cc3)c3ccc(F)cc3)CC2)n1`: the Potency result in assay [6], in assay [3], in [5] and in [8] was “inactive” in each case.
As to `C=CC(C)(C)CC(=O)OC`, the Potency result in assay [2], in [3], in [7], in [4], in assay [5] and in assay [8] was “inactive” each time.
Regarding `CN1Cc2cc(C(=O)N3CCC(C4CCNCC4)CC3)ccc2N[C@@H](CC(=O)O)C1=O`, the Potency entry in assay [6], in [3], in assay [4] and in assay [8] was “inactive” in each case.
As to `COC(=O)c1cc(S(N)(=O)=O)ccc1OC`, the Potency entry in assay [6], in assay [3], in assay [7], in assay [4], in [5] and in assay [8] was “inactive” in each case.
`CCCCCCOC(=O)CCCCCCCC(=O)OCCCCCC`: the Potency entry in assay [2], in assay [3], in assay [7], in assay [4], in assay [5] and in [8] was “inactive” in each case.
For the compound `CCNC(=O)N1CCN(CCCC(c2ccc(F)cc2)c2ccc(F)cc2)CC1`, the Potency result in [1], in [4] and in assay [8] was “inactive” each time. For the same compound, the Potency in assay [2] was 13.3 µM (active).
On to `CN(C)CCOC1=Cc2ccccc2Sc2ccc(Cl)cc21`, for which the Potency entry in assay [1], in [3], in [7], in assay [4], in assay [5] and in assay [8] was “inactive” each time.
For the compound `COCCOC(=O)C1=C(C)NC(C)=C(C(=O)OC/C=C/c2ccccc2)C1c1cccc([N+](=O)[O-])c1` (configuration not stated), the Potency in [1] was 0.944 µM (active); in assay [6] it was 18.8 µM (active). Besides, the Potency entry in [3], in assay [5] and in assay [8] was “inactive” throughout.
`O=C1OCCN1/N=C/c1ccc([N+](=O)[O-])o1`: the Potency entry in [9], in assay [5] and in [8] was “inactive” each time. In [7], the Potency was 15 µM (active).
With `Cn1c(=O)c2c(ncn2CC(=O)O)n(C)c1=O`, the Potency result in assay [6], in [7] and in assay [4] was “inactive” each time.
Turning to `Nc1c(I)cc(I)c(C(=O)N(CCC(=O)O)c2ccccc2)c1I`, the Potency result in [7], in assay [4], in [5] and in [8] was “inactive” throughout.
Take `CCOC(=O)CC(=O)C(=O)OCC`: the Potency result in assay [1], in assay [2], in assay [9], in assay [7], in [4] and in [8] was “inactive” throughout.
Consider `O=C(N[C@@H](c1ccccc1)[C@@H]1CCCCN1)c1cccc(C(F)(F)F)c1Cl`, for which the Potency entry in assay [1], in [5] and in [8] was “inactive” in each case. The figures for the Potency in assay [2] and in assay [4] were 24.3 µM (active) and 21.7 µM (active), respectively.
As for `O=C(CCC1CCN(Cc2ccccc2)CC1)c1ccc2c(c1)NCCCC2`, the Potency entry in [9], in assay [6], in [3], in assay [4], in assay [5] and in assay [8] was “inactive” in each case. In addition, the Potency in assay [7] was 23.7 µM (active).
For the compound `CCCCC(CC)CNCC(CC)CCCC` (configuration not stated), the Potency result in assay [2], in assay [7], in assay [4], in assay [5] and in assay [8] was “inactive” throughout.
As for `N#C/C(=C1/SC[C@@H](c2ccc(Cl)cc2Cl)S1)n1ccnc1`, the Potency entry in [2], in assay [3], in [5] and in assay [8] was “inactive” each time.
On to `COc1ccc([C@@H]2Sc3ccccc3NC(=O)[C@@H]2O)cc1`, for which the Potency result in assay [3], in assay [7], in assay [4], in [5] and in assay [8] was “inactive” in each case.
With `CCCCC1C(=O)N(c2ccccc2)N(c2ccc(O)cc2)C1=O` (configuration not stated), the Potency entry in [1], in [2], in assay [3] and in assay [4] was “inactive” each time. Besides, in assay [7], the Potency was 29.8 µM (active).
On to `CCOCCn1c(C2CCN(CCc3ccc(C(C)(C)C(=O)O)cc3)CC2)nc2ccccc21`, for which the Potency result in [3], in assay [7], in [4], in [5] and in [8] was “inactive” in each case.
In the case of `CC1=C(/C=C/C(C)=C\C=C\C(C)=C\C(=O)O)C(C)(C)CCC1`, the Potency result in [1], in assay [2], in [6], in [3], in assay [4] and in assay [5] was “inactive” throughout. Moreover, the Potency result in [8] was “inactive”.
As to `O=C(CCCCCCC(=O)Nc1ccccc1)NO`, the Potency result in assay [2], in assay [5] and in assay [8] was “inactive” each time.
Regarding `CO[C@@]12[C@H](COC(N)=O)C3=C(C(=O)C(C)=C(N)C3=O)N1C[C@@H]1N[C@@H]12`, the values for the Potency in assay [2] and in assay [4] were 29.8 µM (active) and 16.8 µM (active), respectively. For the same compound, in [8], the Potency entry is “inactive”.
In the case of `O=C(O)c1ccccc1NCCc1ccccc1`, the Potency entry in assay [4], in assay [5] and in assay [8] was “inactive” each time.
Turning to `CCOC(=O)N1CCC(n2c(=O)[nH]c3cc(Cl)ccc32)CC1`, the Potency result in assay [6], in assay [3], in [4], in assay [5] and in [8] was “inactive” in each case. The Potency in assay [7] is 6.68 µM (active).
Regarding `COCCOC`, the Potency result in assay [2], in assay [3], in assay [7], in assay [4] and in assay [8] was “inactive” in each case.
For `CC(=O)N(c1onc(C)c1C)S(=O)(=O)c1ccc(N)cc1`, the Potency entry in [3], in assay [7], in assay [4], in assay [5] and in assay [8] was “inactive” in each case.
For the compound `O=C(CCCN1CCN(c2ccc(F)cc2)CC1)NC1c2ccccc2CSc2ccccc21` (configuration not stated), the Potency entry in [1] and in [8] was “inactive” in each case.
`O=C(C(=O)c1ccccc1)c1ccccc1`: the Potency result in assay [2], in assay [3], in assay [4], in [5] and in [8] was “inactive” in each case.
Regarding `CCc1c2c(nc3ccc(OC(=O)N4CCC(N5CCCCC5)CC4)cc13)-c1cc3c(c(=O)n1C2)COC(=O)[C@]3(O)CC`, the Potency result in [2], in [4] and in [8] was “inactive” throughout.
`COc1cc2ncnc(Nc3ccc(F)c(Cl)c3)c2cc1OCCCN1CCOCC1`: the Potency in assay [1] was 15 µM (active). Further, the Potency entry in [2], in assay [9], in [5] and in assay [8] was “inactive” throughout.
Turning to `O=C(N/N=C/c1ccc([N+](=O)[O-])o1)c1ccc(O)cc1`, the Potency result in assay [1], in assay [9], in assay [5] and in assay [8] was “inactive” in each case. For the same compound, the results for the Potency in assay [2] and in [4] were 11.4 µM (active) and 23.7 µM (active), respectively.
